# From the supplement of paper PMC6555819
# System: VDR:RXRa (NR concentration 270 nM, RXRa partner concentration 90 nM)
# Assay: PBM binding z-score (relative to random genomic background probes); higher = stronger binding; sequences stand for … in GC…GCGATTGACAGCGTAGAATGAAGG
# Protocol: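 Protein-binding microarray (Agilent 4x180K custom design, double-stranded 60-nt probes: 5' GC cap, 34-nt variable region, 24-nt constant primer region; full probe sequence given). Purified or IVT nuclear receptor:RXRα heterodimers (3:1 NR:RXRα, mostly 270:90 nM) or homodimers were incubated for 1 h in PBS with 2% milk and no ligand, then detected with Alexa488 antibodies. Fluorescence from o1-orientation probes (~5 replicates averaged) was converted to z-scores against 500 random hg19 background probes. Variable regions are seed direct-repeat (DR0–DR5) sites, all their single-nucleotide variants and half-site ablations.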
row,Sequence,PBM binding z-score
1,CCTACTGGGCCACGAATGGTCATTGATTCAGTGA,-0.558
2,CAAACTAGGTCAAAGGCCAAAGTCGAGCCAACCA,2.6
3,AGAAAGAGGTTATTAAGATCAGGGAATTGCGGTC,2.57
4,CCCACTGGGCCACGAAAGGTCATTGATTCAGTGA,4.18
5,GCCACTGGGGCAAAGCAGGTTACCATAAGGTTGG,-0.0502
6,TCATATAGTTAATACAGGTGAAAGTCGGCATCTA,1.26
7,AGCATGAGGTTACCAAAGATCAGGGAAACGCTTG,1.28
8,TCTAGCAGGCCAGAGGGTCCCTCAAGAGGTACGG,-0.431
9,ACAGACAGGTGATGATGGTAACTCAGGCTATCAT,-0.153
10,CCGAGTAGGTTATGGGGCAGTCAGGCAACGGTGA,-0.397
11,AGAACGAGGGCACGCTGATTTGATAGCAGAGTAG,0.858
12,CCTCGGAGGACAACAGGAGGGCAGAGCTGCCAGA,-0.641
13,ATCGAAAGGTCGTGAGGAGAGTATACAGAAAGGC,3.11
14,TCATAAAGGTAAACAGGTGAAAGTCCGTAAGTTA,1.64
15,GCTTGTAGATCAAGGTTAAGATAGACTAAGCTAA,0.0807
16,GGAACGAGGGCAAAGTAGATAGCATCTGTCGACG,0.414
17,GCTGCTAGGTCAGGTTGGTCAGCGAACGGGTACG,0.566
18,TGAATGGGGTTAAAGATCAGGGAACGTGGCGTCG,3.29
19,CCTTACGGCTCACGAGGTTATAGCACGACGAGCG,0.412
20,CGTCCAAGTTCAATGCTAGGTCAGTGAAAGCATT,4.26

row,Sequence,PBM binding z-score
1,AATACAGGGTCATCATAGGCCAGAGTACGCACAG,5.14
2,ACCTCTAGGTAAGACTCAGTTCAGTGAAGAACGC,0.00811
3,GGAACGAGGGCATTCGAGTTGATAGAATGGCGAT,3.62
4,AGAATGAGTTTAAGATCAGGGAAACAGAATACAT,0.803
5,TGAATGAGGTTATAAGATCAGTGAACGTTGCAAA,1.14
6,TCATATAGGTAAAGGTGAACGTCGAACGATATGA,0.748
7,ACAGACAAGTGAGTGAAGGTAACTCAGCTGGACG,-0.435
8,ATATGTAGGTTAGCTGGGCTCATTCAGACTAGGC,-0.0839
9,GCTATTAGTCGAAAGGGCAACCGAATGATTCTCG,0.247
10,TCATATAGGTAAAAGGAGAAAGTCGGTGTGGTAA,0.929
11,CCTACAGGGTCAGCTAGGCCAGAGTAGGGACGGC,3.53
12,ACTTACGGGACAACGAGGTTATAGCACGCGTATA,2.29
13,CCTAGCTGGCCAATCTGGGTCACTCAAGGCTTGA,0.147
14,TCATATAGGTAAATGCTACGTGAAAGTCCGATCT,0.947
15,TCACGGAGGACACGAAGGTCAGAGCTTTCCAGAG,2.33
16,ATCTCTGGGTAAGACTCAGTTCAGTGAAGAACGC,0.528
17,ATATGTAGGTTAGCTGGGGTCATTCAGACTAGGC,6.27
18,AGAATTAGGTTACCAAAGATCAGGGAAACGCTTG,0.204
19,TCTTGTAGATCAGGAGGTTAAGAAAGCTGGCCAA,0.556
20,TCTGCTAGGTGAACGATGGTCAGCTAATCTGCTA,-0.621
